The structures appear in SMILES notation. Inconclusive results are not listed. Entries that show only a call come without a potency. Activity calls are given as the source filed them. Calls follow the shape of the dose curve; as a rule, active = well fitted curve in the direction sought with a large enough effect; inconclusive = small, poorly fitted or top-dose-only effect, or another doubt; inactive = no such curve, though single readings can be large or run the other way.
Potency is read from the fitted curve at half-maximal effect.

A short description of this experiment: qHTS Assay for Rab9 Promoter Activators: Hit Validation Using Renilla Luciferase Read-Out. The conditions noted are these: Huh7 NPC1 promoter Renilla luciferase reporter, 24 h; series mostly up to 76.9 µM. In outline:
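Hit validation in Huh7 NPC promoter-luciferase reporter line: compound treatment 24 h at 37 deg C, then luminescence measured after 10 min room-temperature incubation with […] reagent.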
On the technique in general: In qHTS, concentration-response curves come from the screen itself.
Consider `Cc1cc(C)c2c(N)c(C(=O)Nc3ccc([N+](=O)[O-])cc3)sc2n1`, for which the Potency entry was “inactive”.

`Cc1[nH]n(-c2cccc3ccccc23)c(=O)c1/C=N/c1sc2c(c1C#N)CCC2`: the Potency entry was “inactive”.

Turning to `Cc1ccc(NC(=O)NC(=O)c2ccccc2)cc1F`, the Potency result is “inactive”.

As to `COc1ccc(-c2csc(Nc3ncccn3)n2)cc1C`, the Potency result is “inactive”.

On to `CCOC(=O)C1(Cc2cccc(Cl)c2)CCCN(C(=O)CCSC)C1` (stereo not drawn), for which the Potency entry is “inactive”.

Turning to `CCCCCCOc1ccc(OC(=O)c2cccnc2)cc1`, the Potency was 2070 nM (active).

For `Cc1ccc(NC(=O)Nc2cccc3ccccc23)cc1`, the Potency entry was “inactive”.

On to `COC(=O)Nc1nc2ccc(Br)cc2s1`, for which the Potency result was “inactive”.

As for `Cc1nnc2n(c1=O)N=C(c1ccc(Cl)cc1)CS2`, the Potency result was “inactive”.

As to `O=C(CCc1cccc(Cl)c1)NC1CCCN(Cc2ccccc2F)C1` (stereo not drawn), the Potency result is “inactive”.

Take `O=C(NC(=S)Nc1ccc(CN2CCCCC2)cc1)c1cc2ccccc2o1`: the Potency result was “inactive”.

Turning to `CCCCn1c(CCNC(=O)c2cccs2)nc2ccccc21`, the Potency entry was “inactive”.

In the case of `Cc1nn(CCCC(=O)NCc2ccc(F)cc2)c(C)c1[N+](=O)[O-]`, the Potency result was “inactive”.

Turning to `CCN(Cc1nc2cc(Cl)ccc2c(=O)[nH]1)C(=O)C1CC(=O)N(c2cccc3ccccc23)C1` (stereo not drawn), the Potency entry was “inactive”.

Turning to `CCCCn1c(Nc2ccc(OC)cc2)nc2ccccc21`, the Potency entry was “inactive”.

Consider `NC(=O)C(=O)NN=C1C2CC3CC(C2)CC1C3`, for which the Potency result was “inactive”.

On to `Fc1ccc(-c2nc3nc4ccccc4nc3n2Cc2ccco2)cc1`, for which the Potency entry is “inactive”.

Turning to `COC(=O)c1sccc1NC(=S)OC`, the Potency entry was “inactive”.

Regarding `CC1=C(C(=O)OC2CCCC(C)C2)C(c2ccccc2)NC(=O)N1` (stereo not drawn), the Potency entry was “inactive”.

For the compound `COc1ccc(C(c2nnnn2CCc2ccccc2)N2CCN(C3CCCC3)CC2)cc1` (stereo not drawn), the Potency result is “inactive”.

Take `CC(C)C1(CCNC(=O)c2cccs2)CCOC(C)(C)C1` (stereo not drawn): the Potency result was “inactive”.

`O=C(CCN1C(=O)c2ccccc2C1=O)Nc1ccc(-c2nc3ccccc3s2)cc1`: the Potency entry was “inactive”.

On to `COc1ccccc1N(C(=O)c1snc(C(N)=O)c1N)C(C(=O)NC1CCCCC1)c1cccc(OC)c1OC` (stereo not drawn), for which the Potency entry is “inactive”.

On to `COc1ccc(S(=O)(=O)NC(C(=O)NCCc2ccccn2)C(C)C)cc1` (stereo not drawn), for which the Potency entry is “inactive”.

Take `Cn1c(CCN2CCN(c3ccccc3)CC2)nc2cc(NC(=O)c3ccco3)ccc21`: the Potency result is “inactive”.

On to `O=C(c1cccc(Oc2ccc([N+](=O)[O-])cc2)c1)N1CCOCC1`, for which the Potency result is “inactive”.

Consider `O=C(Nc1nc2ccc(F)cc2s1)c1ccc(N2CCCC2=O)cc1`, for which the Potency result is “inactive”.

In the case of `COc1ccccc1CNC(=O)COc1ccc(C)cc1`, the Potency result was “inactive”.

As for `Cc1ccc2c(c1)sc1nc(=O)n(-c3ccccc3)c(=O)n12`, the Potency entry was “inactive”.

Take `COc1ccccc1NC(=S)NCc1ccc(Cl)cc1`: the Potency result was “inactive”.

As for `O=C(CSc1nccn1Cc1ccco1)Nc1ccccc1F`, the Potency result was “inactive”.

On to `Cc1ccc(S(=O)(=O)/N=C2\C=C(Nc3cccc(C(=O)O)c3)C(=O)c3ccccc32)cc1`, for which the Potency entry was “inactive”.

Turning to `C=CCc1ccc(OCCOCCNCCOC)c(OC)c1`, the Potency result is “inactive”.

On to `Cc1ccc(NC(=O)c2cccc(N3C(=O)CCC3=O)c2)nc1`, for which the Potency result was “inactive”.

Take `O=C(CSc1ncccn1)Nc1cccc2ccccc12`: the Potency entry is “inactive”.

Regarding `O=C(O)C1=CC[C@@H](c2ccc(Cl)cc2)N(S(=O)(=O)c2ccc(Cl)cc2)[C@H]1c1ccccc1`, the Potency entry is “inactive”.

Take `O=C(CSc1nnc(-c2csc3c2CCCC3)o1)Nc1ccccc1`: the Potency entry was “inactive”.

As for `Cc1ccc(C(=O)c2cn[nH]c2-c2ccccc2O)cc1`, the Potency entry was “inactive”.

Source of the values: PubChem BioAssay AID624117 (National Center for Advancing Translational Sciences (NCATS), 2012).
